This is part of a sample that, as a whole, favours compounds with a hit. Of some 83,000 tested, about 20% had one in any assay.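 The endpoint reported here, percent growth, reads 100 for growth as untreated, 0 for no net growth and -100 for all cells dead.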 A number with no mark means an inactive call. The source made the active and inactive calls. Rule for the calls: active = growth percent below 10; inactive = the rest.
Tests used:
Experiment in all cases: NCI-60 one-dose screen, 48 h (100 = growth as untreated, 0 = no growth, -100 = all killed)
Settings in all cases: 10 µM unless noted
DU-145 prostate = tested on: DU-145 prostate
K-562 leukemia = tested on: K-562 leukemia
MALME-3M melanoma = tested on: MALME-3M melanoma
MDA-MB-231 breast = tested on: MDA-MB-231 breast
RXF 393 renal = tested on: RXF 393 renal
SF-268 CNS = tested on: SF-268 CNS
SF-295 CNS = tested on: SF-295 CNS
SF-539 CNS = tested on: SF-539 CNS
UACC-257 melanoma = tested on: UACC-257 melanoma
M14 melanoma = tested on: M14 melanoma
HCT-15 colon = tested on: HCT-15 colon
HT29 colon = tested on: HT29 colon
SNB-75 CNS = tested on: SNB-75 CNS
SNB-19 CNS = tested on: SNB-19 CNS
U251 CNS = tested on: U251 CNS
PC-3 prostate = tested on: PC-3 prostate
SK-MEL-5 melanoma = tested on: SK-MEL-5 melanoma
UACC-62 melanoma = tested on: UACC-62 melanoma
LOX IMVI melanoma = tested on: LOX IMVI melanoma
SK-MEL-28 melanoma = tested on: SK-MEL-28 melanoma

Compound | growth (DU-145 prostate) | growth (K-562 leukemia) | growth (MALME-3M melanoma) | growth (MDA-MB-231 breast) | growth (RXF 393 renal) | growth (SF-268 CNS) | growth (SF-295 CNS) | growth (SF-539 CNS) | growth (UACC-257 melanoma) | growth (M14 melanoma) | growth (HCT-15 colon) | growth (HT29 colon) | growth (SNB-75 CNS) | growth (SNB-19 CNS) | growth (U251 CNS) | growth (PC-3 prostate) | growth (SK-MEL-5 melanoma) | growth (UACC-62 melanoma) | growth (LOX IMVI melanoma) | growth (SK-MEL-28 melanoma)
NC(=O)c1ccc[n+](Cc2ccc(Cl)cc2Cl)c1 | 111% | 92.9% | 100% | 103% | 118% | 103% | 111% | 105% | 72% | 94.5% | 105% | 91.3% | 102% | 101% | 89.6% | 88.9% | 97.6% | 93.2% | 95.8% | 108%
Cc1c(Cl)cc(-n2c(=O)c3ccccc3c3ccccc3c2=O)cc1Cl | 121% | 106% | 90.5% | 84.2% | 123% | 105% | 102% | 110% | 104% | 93% | 110% | 103% | 89.9% | 104% | 102% | 82% | 107% | 92.6% | 95.2% | 117%
COc1c(CCC[P+](c2ccccc2)(c2ccccc2)c2ccccc2)cc2c(c1OC)OCO2 | 23.5% | 12.3% | 9.97% (active) | -8.84% (active) | 29% | 15.4% | 20.8% | 20.2% | -3.96% (active) | 12.2% | 92.3% | 38.2% | -3.69% (active) | 9.64% (active) | 7.32% (active) | -0.165% (active) | -68.6% (active) | -3.8% (active) | 15.9% | 25.1%
O=C(N/N=C/c1ccncc1)c1ccc(C(F)(F)F)nc1Nc1cccc(C(F)(F)F)c1 | 40.6% | 13.9% | 4.45% (active) | 21.1% | -8.63% (active) | 23.4% | -24.1% (active) | 26.1% | 21.9% | 25.4% | 13.1% | 23.1% | 46.7% | 36% | 8.49% (active) | 20.5% | 10% | 15.1% | 20.5% | 44.9%
COC(=O)c1ccc(C2Nc3ccc(S(=O)(=O)Nc4ccc(C)c(C)c4)cc3C3OCCC23)cc1 (stereo not given) | 100% | 40.8% | 77.4% | 83.9% | 101% | 78% | 77.4% | 96.2% | 79.6% | 94.1% | 71.2% | 83.7% | 79.1% | 78.2% | 71.5% | 82.4% | 58% | 65.3% | 93% | 99.5%
C=CCSc1nc2ccccc2cc1/C=N/O | 110% | 92.3% | 129% | 97.6% | 68.8% | 90.8% | 94.7% | 104% | 87.6% | 91% | 95.8% | 92.7% | 58% | 89.3% | 86.6% | 83.1% | 96.3% | 71.2% | 85.9% | 88%
COCN1CCC2N(COC)CCC3N(COC)CCC1N23 (stereo not given) | 111% | 111% | 134% | 94.1% | 112% | 104% | 113% | 101% | 98.8% | 98% | 104% | 105% | 90.8% | 93.6% | 102% | 102% | 109% | 94.3% | 101% | 106%
O=c1cc(-c2ccc(Cl)cc2)[nH]c2ccccc12 | 97.4% | 33% | 84.7% | 81.6% | 76.4% | 86.1% | 84.1% | 94.5% | 73.3% | 71.8% | 59.1% | 86.3% | 85.3% | 91.5% | 80% | 75.7% | 59.1% | 67.8% | 71.4% | 78.1%
C=CC(=O)Nc1cccc(Oc2nccc(Nc3nnc(C4CC4)s3)n2)c1 | 94.5% | 81.9% | 111% | 67.1% | 86.1% | 89.8% | 104% | 89.1% | 105% | 113% | 91.5% | 96.8% | 71.4% | 82.7% | 94.1% | 91.7% | 89.5% | 95.6% | 89.6% | 98.8%
O=C(CCc1nnc(CN(c2ccccc2)c2ccccc2)o1)c1nc2ccccc2[nH]1 | 104% | 76.3% | 94.3% | 75.3% | 113% | 93.6% | 95.6% | 97.5% | 103% | 102% | 97.4% | 93.4% | 86.9% | 92.7% | 94.9% | 76.3% | 99.4% | 69.4% | 80.3% | 112%
O=S(=O)(NCCCNc1cc(-c2c(-c3cccc(O)c3)nc3sccn23)ccn1)c1cccc(Cl)c1 | 55.9% | 25.4% | 48.2% | 73.6% | 41.1% | 44.3% | 49.3% | 77.4% | 68.4% | 41.7% | 28.4% | 50.2% | 14.2% | 67.3% | 53.4% | 24.6% | 31.1% | 40.3% | 29.6% | 60.7%
Cc1ccc(/C=C/c2c(C(=O)/C=C/c3ccc(C(F)(F)F)cc3)c(C)nc3ccccc23)cc1 | -78.3% (active) | -16.6% (active) | -65.4% (active) | -40.5% (active) | -87.8% (active) | -5% (active) | -75.8% (active) | -83.4% (active) | -17.7% (active) | -35.8% (active) | -29.6% (active) | 5.36% (active) | -42.5% (active) | -62.9% (active) | -70.7% (active) | -43.8% (active) | -86.4% (active) | -45.8% (active) | -87.3% (active) | -63.2% (active)
COc1ccc(-c2csc(C3=C(O)CN(CCCN4CCCC4=O)C3=N)n2)cc1OC | 103% | 88.9% | 129% | 79.6% | 78.3% | 121% | 92% | 90.1% | 97.2% | 122% | 94% | 114% | 106% | 93.8% | 99% | 83.5% | 89.2% | 103% | 93.5% | 124%
N[C@@H](CCCCNCC(=O)O)C(=O)O | 103% | 100% | 97.6% | 89.1% | 108% | 102% | 100% | 92.7% | 101% | 104% | 98.8% | 116% | 84.1% | 99.2% | 99.9% | 121% | 101% | 94.4% | 100% | 104%
O=C(O)CN1C(=O)CCC1=O | 109% | 111% | 104% | 90.7% | 111% | 99.8% | 99.1% | 99% | 104% | 111% | 103% | 90.6% | 95.3% | 108% | 105% | 108% | 103% | 108% | 102% | 107%

From PubChem BioAssay (NCI)
